# Screens: PubChem, National Center for Advancing Translational Sciences (NCATS)
# MARV entry inh = inhibitors of Marburg virus binding or cell entry; 300,000 compounds, 1.8% hits; Potency, µM (top dose mostly 37.8 µM), without a hit: at the top dose activity change, negative = inhibition, actives largely listed as inhibitors; Marburg virus pseudotyped entry inhibition, cell reporter; AID 540276; calls by dose curve; tested in HEK293 cells; further: potency means the concentration at half of the fitted maximal effect
# LASV entry inh = blocks Lassa virus binding to or entry into cells | Lassa virus pseudotype entry inhibition, cell reporter | Potency, µM (top dose mostly 37.9 µM), without a hit: at the highest dose activity change, negative = inhibition, hits mostly inhibitors | 300,000 compounds, 1.2% hits; calls by dose curve; tested in HEK293 cells; further: potency means the concentration at half of the fitted maximal effect; nearly all actives have a fitted effect of over 50% in size
# HCMV antiviral = inhibitors of human cytomegalovirus. 410,000 compounds, 4.5% hits. AID 1259415. activity change, negative = inhibition, % at 57.5 µM. HFF cells, HCMV-luciferase reporter, 72 h; stronger effect = lower value; in the data active means activity change below about -60%; inconclusive means no clear call, values can overlap the other calls; inactive means above about -39%
#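 Human foreskin fibroblasts infected with luciferase-reporter HCMV at MOI 1 PFU/cell, compounds at two doses. Luciferase measured 72 h post infection; normalized to buffer-only basal and Salinomycin (10uM) controls.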
# HCV inh = HCV inhibition | Potency, µM (doses to about 41.8 µM), for the others: at the top dose activity change, negative = inhibition, most hits filed as inhibitors | Huh7.5.1 HCVcc-Cre infection, luciferase reporter, 44 h | AID 651820 | 340,000 compounds, 3.4% hits; active means well fitted inhibition curve with a large enough effect; inconclusive means small, poorly fitted or top-dose-only effect, or another doubt; inactive means no such curve, though single readings can be large or run the other way; further: potency means the concentration at half of the fitted maximal effect
#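 Infectious HCVcc-Cre (~0.5 moi) was added to cells just after compound, with cells seeded 4 h earlier at 1,000 per well. Luciferase activity after 44 h culture reported infection; substrate was incubated 15 min at room temperature before reading.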
# FMDV inh = foot and mouth disease virus antiviral activity; FMDV antiviral cell-based qHTS; Potency, µM (titrated, usually from 57.9 µM), without a hit: at the top dose activity change, negative = inhibition, actives largely listed as inhibitors; 410,000 compounds, 1.2% hits; AID 1159524; calls by dose curve; tested in HEK293T cells; further: read-out not given here; potency means the concentration at half of the fitted maximal effect; nearly all actives have a fitted effect of over 45% in size
# Numbers without * were called inactive; u = inconclusive; x = not tested or not shown; + = active, no number; [ ] = remark or other dose. Shown are actives, neighbours in structure and some others; about 7.9% of the full set was active somewhere. On the % scale 0 is the no-effect control and ±100 the full control effect.
SMILES,MARV entry inh,LASV entry inh,HCMV antiviral,HCV inh,FMDV inh
COCC(=O)N1CCCC(C(=O)c2ccc(-c3ccccc3)c(F)c2)C1 (centres undefined),-5.6%[46.1 µM],u,0.0,u,19.3%
CN(C)C1CCN(Cc2cc(COCc3ccccc3)c3cccnc3c2O)C1 (centres undefined),x,x,x,x,-21.2%
CCN1CCN(CCNC(=O)c2ccc3c(c2)N(Cc2ccc(F)cc2)C(=O)/C(=C/c2ccccc2)S3)CC1,u,u,-80.9*,u,6.2%
COc1ccc(OC)c(-c2ccc(O)c(CN3CCc4c([nH]c5ccccc45)C3)c2)c1,x,x,x,x,-11.1%
CN(C)S(=O)(=O)n1cc(/C=C(\NC(=O)c2ccccc2)C(=O)NCCCn2ccnc2)c2ccccc21,-2.4%[46.1 µM],1.0%[46.1 µM],-34.7,-6.5%,40.9%
COc1ccccc1CCNC(=O)c1ccc2c(c1)c(C)c(C)n2C,x,21.2%[46.1 µM],0.0,x,23.9%
Cc1ccc(Cl)cc1N1CCN(Cc2nc3c(c(=O)[nH]c(=O)n3C)n2Cc2ccccc2F)CC1,x,x,-77.1*,u,u
CCOC(=O)N1CCN(C(=O)CSCc2nc(-c3ccccc3F)oc2C)CC1,u,-6.2%,-80.5*,u,-27.6%
CCn1c(NCc2cc(Br)ccc2NS(=O)(=O)c2ccc(C)cc2)nc2ccccc21,u,u,-12.4,10µM*,3.5%
CC(=O)c1c(C)[nH]c(C(=O)OCCOc2ccccc2)c1C,u,u,u,8.91µM*,-81.2%
COc1cc(CN2CCN(c3cc(C)ccc3C)CC2)ccc1O,-0.8%,x,-72.8*,u,-29.4%
CCC(=O)N(C1=C(NC)C(=O)c2ccccc2C1=O)C(C)C,x,x,-78.3*,u,-17.4%
N#Cc1cc2c(nc1S(=O)(=O)Cc1ccccc1)CCCC2,13.5%,1.2%,-63.1*,13.0%,12.4%
CCN(CC)CCOc1ccc(/C(=C(\Cl)c2ccccc2)c2ccccc2)cc1,x,x,-18.3,11.2µM*,u
O=C(CN1C(=O)NC2(CCCCCCC2)C1=O)Nc1ccc(Br)cc1,x,x,-19.7,31.6µM*,u
Cc1sc2ncnc(NCc3ccccc3)c2c1C,-27.4%,-23.3%,u,5.62µM*,28.2µM*
CCCCCn1c(N2CCN(Cc3ccccc3)CC2)nc2c1c(=O)[nH]c(=O)n2C,-27.4%,u,-32.6,10µM*,-0.5%
CCc1ccc(CCC(=O)Nc2ccc(C(=O)O)cc2)o1,x,x,+,12.2%,-8.4%
CCOc1ccccc1C(=O)N/N=C/c1coc2ccc(Cl)cc2c1=O,u,u,-73.6*,u,-3.4%
O=C(CCCc1nc(-c2ccccc2)no1)Nc1cccnc1,u,-10.9%,-23.7,-26.4%,0.0%
CC(C)(C)c1csc(NC(=O)C2COc3ccccc3O2)n1 (centres undefined),u,u,35.7,-42.3%,13.3%
CSc1ccccc1C(=O)NCc1nc(-c2cccc(NC(=O)c3ccoc3C)c2)oc1C,x,x,x,x,31.6µM*
CCOC(=O)c1cc(-c2ccccc2)sc1NC(=O)CN1C(=O)c2ccccc2C1=O,-2.6%,-0.2%,-10.9,-5.2%,-17.9%
C[C@H](CO)N1C[C@H](C)[C@@H](CN(C)C(=O)Nc2ccc(C(F)(F)F)cc2)Oc2c(NC(=O)Nc3ccccc3)cccc2C1=O,x,x,-16.8,-14.0%,-12.0%
CCC(=O)Nc1cc(-c2nn(C)c(=O)c3ccccc23)ccc1OC,u,17.9%,129.8,-17.8%,-15.9%
SMILES,MARV entry inh,LASV entry inh,HCMV antiviral,HCV inh,FMDV inh
COc1ccc(C)cc1NC(=O)c1ccoc1C,14.5%,11.5%,-12.3,14.1µM*,-12.2%
O=C(O)c1ccc(Oc2ccccc2)o1,x,x,56.9,-0.6%,10.1%
COc1ccc(-c2cn(CCO)c(-c3ccncc3)n2)cc1,x,x,-5.7,3.9%,2.5%
Cc1ccc(-c2ccc(=O)n(Cc3cc(C)ccc3C)n2)cc1,u,u,u,0.5%,u
CCn1c(=O)cc(SCC(=O)NCCc2cccc(C)c2)c2ccccc21,-17.1%[46.1 µM],5.3%[46.1 µM],6.6,x,-0.8%
COc1ccc(/C=N\NC(=O)c2cccc(F)c2)cc1COc1ccccc1,u,-15.6%,-86.5*,-18.2%,-0.3%
CCOc1ccccc1C(=O)Nc1nnc(COC)s1,-13.1%,20.6%[46.1 µM],6.1,7.08µM*,18.7%
Cc1cc(N=NC(=O)c2ccccc2O)c2ccccc2c1O,u,-20.8%,-72.7*,u,-18.2%
N=C1S/C(=C\c2ccco2)C(=O)N1c1nccs1,x,x,-115.1*,u,-2.4%
COc1ccc(CC(C)N2CCN(c3cccc(C(F)(F)F)c3)CC2)cc1OC (centres undefined),-20.3%,u,u,11.2µM*,x
Cc1nc2c(C)cccc2c2c1CCN2c1ccccc1F,u,-22.3%[46.1 µM],u,u,u
CCn1ccnc1CN(C)Cc1c(C(=O)N2C[C@@H](C)O[C@@H](C)C2)nc2ccc(Cl)cn12,0.8%,12.2%,2.6,x,-5.3%
CCC(=O)NC(c1cccc([N+](=O)[O-])c1)c1c(OC(C)=O)ccc2ccccc12 (centres undefined),u,u,32.7,-13.7%,u
O=C(O)c1ccccc1-c1c2ccc(=O)cc-2oc2cc(O)ccc12,35.3µM*,28.1µM*,x,x,x
FC(F)(F)c1ccc(/C=N/n2c(COc3ccccc3)n[nH]c2=S)cc1,7.1%[46.1 µM],u,-66.1*,1.3%,-15.4%
O=C(CN1CCN(C(=O)c2ccc(-c3nc4ccccc4s3)o2)CC1)Nc1ccccc1Cl,u,u,27.2,11.2µM*,-23.1%
Cc1nn(CC(C)C)c2sc(C(=O)NC3CC(C)(C)NC(C)(C)C3)cc12,u,-19.2%[46.1 µM],-9.8,u,-8.4%
O=c1/c(=C\c2ccccn2)sc2n1CN(c1ccccc1)CN=2,14.5%,x,x,x,x
O=C1CC(c2ccc(Cl)cc2)N=C(NC(=O)c2ccccc2)N1 (centres undefined),x,-16.5%[46.1 µM],-3.5,x,-21.7%
Cc1cccc(NC(=O)CN2CCN(C(=O)c3ccc(-c4nc5ccccc5s4)o3)CC2)c1C,u,u,1.5,u,-9.2%
Cc1n[nH]c(=O)c2c(NC(=O)CSc3nnnn3-c3ccccc3)oc(C)c12,13.9%,12.1%[46.1 µM],-14.3,-16.1%,-16.8%
C/C(=N\NC(=O)c1ccccc1Cl)c1ccccn1,x,x,-96.7*,u,29.9%
O=C(N/N=C/c1ccccc1F)c1csc2c1CCCC2,9.6%,11.2µM*,41.4,18.2%,1.2%
CCOC(=O)Nc1ccc(S(=O)(=O)NCc2ccccc2)cc1,-17.0%,u,-61.7*,u,x
CC(C)(C)c1nnc(N/N=C/c2ccccc2O)n(N)c1=O,u,u,-101.7*,u,1.5%
